Data on six compounds can be found in PubChem BioAssay.

Calls of active or inactive are those of the source.

The target in one assay is Albumin (Bos taurus) (UniProt P02769). Briefly: bovine serum albumin binders on microarray, profiling panel, artefact control for SMM control protein annotation, biochemical, small-molecule microarray, Alexa647 label, 635/667 nm fluorescence (AID 1118).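 Also: score merges 667 nm emission intensity and signal-to-noise per printed compound spot.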 The following applies: BSA-A647 binding, fluorescence 635 nm, higher = more signal.
Sequence of Albumin (Bos taurus) (P02769 whole entry, looked up): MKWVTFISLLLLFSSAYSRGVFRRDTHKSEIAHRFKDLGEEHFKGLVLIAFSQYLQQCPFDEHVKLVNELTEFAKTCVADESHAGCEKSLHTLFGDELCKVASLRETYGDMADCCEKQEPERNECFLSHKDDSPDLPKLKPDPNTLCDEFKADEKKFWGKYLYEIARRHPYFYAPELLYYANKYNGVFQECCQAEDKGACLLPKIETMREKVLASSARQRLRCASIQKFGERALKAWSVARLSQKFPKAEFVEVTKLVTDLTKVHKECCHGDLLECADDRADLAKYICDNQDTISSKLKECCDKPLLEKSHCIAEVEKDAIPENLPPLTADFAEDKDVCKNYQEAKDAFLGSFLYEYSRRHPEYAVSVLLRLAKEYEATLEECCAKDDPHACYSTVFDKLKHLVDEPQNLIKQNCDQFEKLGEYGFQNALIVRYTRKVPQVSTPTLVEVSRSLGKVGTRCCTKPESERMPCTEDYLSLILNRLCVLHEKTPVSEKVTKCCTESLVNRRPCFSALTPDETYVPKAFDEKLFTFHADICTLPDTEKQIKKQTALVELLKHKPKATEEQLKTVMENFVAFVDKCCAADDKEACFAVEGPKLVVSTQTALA
A short description of assay [1]: small-molecule microarray binders of probe aXIP, primary screen, biochemical, NeuroSMM set, 635/667 nm fluorescence (AID 1119).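 Also: probe is the protein aXip251-270 applied at 1 µg/mL to compound-printed slides; binding of probe to printed compounds measured as 667 nm fluorescence plus signal to noise.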 The note with it: higher = more signal, called active from +8 up or from −8 down.
Assay [2] is described as follows: small-molecule binders of probe aNOTCH3, primary screen, biochemical, small-molecule microarray, 635/667 nm fluorescence (AID 1120).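 Also: probe is a biotin-tagged antibody raised against NOTCH3 rather than NOTCH3 protein; score merges spot fluorescence near 667 nm with spot signal to noise.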 The note with it: higher = more signal.
Assay [3] is described as follows: small-molecule binders of probe aNOTCH2, primary screen, biochemical, small-molecule microarray, 635/667 nm fluorescence (AID 1121).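 Also: score merges feature fluorescence read at 667 nm with its signal to noise.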 The note with it: higher = more signal.
Assay [4] has as its target Carbonic anhydrase 2 (Homo sapiens) (UniProt P00918). Briefly: CAII small-molecule binders, profiling panel, biochemical, small-molecule microarray, Alexa647-labelled CAII (AID 1122). The note with it: CAII-A647 binding fluorescence, higher = more signal.
Assay [5] in a line: COS7 lysate on small-molecule microarray, probe aHis, 635 nm (AID 1123).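 Also: z-score combines 667nm fluorescence intensity with signal-to-noise per printed compound spot.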 The note with it: COS7 cell lysate, fluorescence, higher = more signal.
Assay [6] is described as follows: compound binding in COS7 lysate, probe aLAP1, primary screen, cell lysate, small-molecule microarray (AID 1124).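 Also: lysate comes from COS7 cells expressing LAP1 and is applied at 0.3 µg/mL; score merges spot fluorescence near 667 nm with signal-to-noise over triplicate slides.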 The following applies: probe aLAP1, fluorescence, higher = more signal.
The next assay has as its system Sam68 (KHDRBS1). Briefly: Sam68 small-molecule binders, primary screen, biochemical, small-molecule microarray, 635 nm fluorescence (AID 1125).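 Also: score merges 667 nm channel intensity with signal to noise over triplicate slides.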 The note with it: small-molecule microarray binding, higher = more signal.
Assay [7] deals with Chordin-like protein 2 (CHRDL2). The assay can be described thus: CHRDL2 small-molecule binders, primary screen, biochemical, small-molecule microarray, 635 nm fluorescence (AID 1126).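 Also: printed compound slides probed with Chrdl2 protein at 4 µg/mL for 1 h at 4 C; score merges 667 nm emission intensity with signal to noise over three replicate slides.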 The following applies: small-molecule microarray binding, fluorescence 635 nm; higher = more signal.
Assay [8] deals with Concanavalin-A (Canavalia ensiformis) (UniProt P02866). Briefly: ConA small-molecule binders, primary screen, artefact control for SMM control protein annotation, biochemical, small-molecule microarray, Alexa647 label, 635 nm (AID 1127).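 Also: z combines 667 nm emission intensity with signal-to-noise across three replicate slides.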 The following applies: ConA-A647 binding fluorescence, higher = more signal.
Sequence of Concanavalin-A (Canavalia ensiformis) (P02866 whole entry, looked up): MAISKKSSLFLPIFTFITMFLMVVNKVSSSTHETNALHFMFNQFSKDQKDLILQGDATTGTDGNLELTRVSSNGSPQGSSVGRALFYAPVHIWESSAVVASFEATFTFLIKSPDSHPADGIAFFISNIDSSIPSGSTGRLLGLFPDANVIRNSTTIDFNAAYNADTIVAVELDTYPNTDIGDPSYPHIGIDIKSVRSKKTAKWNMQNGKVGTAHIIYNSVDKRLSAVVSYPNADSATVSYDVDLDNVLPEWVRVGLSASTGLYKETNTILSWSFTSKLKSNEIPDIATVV
Assay [9] in a line: anti-His antibody binders, primary screen, artefact control for SMM control protein annotation, biochemical, small-molecule microarray, 635 nm fluorescence (AID 1128).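 Also: score merges feature fluorescence with signal-to-noise for each printed compound spot.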 The following applies: anti-His Alexa647 antibody binding, higher = more signal.
For assay [10], the system named is Human papillomavirus type 1a E7 protein (residues 1-88). Briefly: HPV1a E7 small-molecule binders, primary screen, biochemical, small-molecule microarray, residues 1-88, 635 nm (AID 1129). The following applies: small-molecule microarray binding, fluorescence 635 nm; higher = more signal.
Assay [11] addresses Focal adhesion kinase 1 (Homo sapiens) (UniProt Q05397). Briefly: small-molecule microarray binders of FAK, primary screen, biochemical, 635/667 nm fluorescence, BSA, DTT (AID 1130).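 Also: composite of spot emission at 667 nm and signal to noise over triplicate slides.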 The following applies: PTK2 binding, 635 nm fluorescence, higher = more signal.
For assay [12], the system named is Fibrinogen (Alexa647-labelled). Briefly: fibrinogen binders on compound microarrays, profiling panel, artefact control for SMM control-protein annotation, biochemical, small-molecule microarray, 635/667 nm fluorescence (AID 1131).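 Also: z-score merges 667 nm fluorescence with per-spot signal-to-noise over triplicate slides.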 The following applies: fibrinogen-A647 binding fluorescence, higher = more signal.
Assay [13] concerns the target Follistatin (Homo sapiens) (UniProt P19883). Briefly: follistatin binders on small-molecule microarrays, primary screen, biochemical, small-molecule microarray, 635/667 nm fluorescence (AID 1132). The following applies: FST binding, 635 nm fluorescence, higher = more signal.
The target of assay [14] is Fibroblast growth factor 2 (Homo sapiens) (UniProt P09038). Briefly: FGF2 binders on small-molecule microarrays, primary screen, biochemical, small-molecule microarray, 635/667 nm fluorescence (AID 1133). The note with it: small-molecule microarray binding, FGF2, fluorescence 635/667; higher = more signal.
Sequence of Fibroblast growth factor 2 (Homo sapiens) (P09038 whole entry, looked up): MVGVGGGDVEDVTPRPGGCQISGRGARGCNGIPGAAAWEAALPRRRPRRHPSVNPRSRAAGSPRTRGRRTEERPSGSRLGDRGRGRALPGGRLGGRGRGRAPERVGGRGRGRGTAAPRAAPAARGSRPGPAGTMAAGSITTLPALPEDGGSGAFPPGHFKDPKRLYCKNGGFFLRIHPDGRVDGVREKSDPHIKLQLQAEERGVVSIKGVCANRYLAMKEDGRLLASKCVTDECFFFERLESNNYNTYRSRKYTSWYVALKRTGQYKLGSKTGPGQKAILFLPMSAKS
The nature of assay [15]: mitochondrial membrane potential change in A549 cells, profiling panel, cell-based, JC-1 fluorescence, basal, 24 h, 100 nL (AID 1138).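 Also: A549 lung adenocarcinoma cells under basal conditions with no added stimulus; test concentration not given here.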 The following applies: higher = more signal.
For another assay, the system named is Lefty1. The assay can be described thus: Lefty1 binders on small-molecule microarrays, primary screen, biochemical, small-molecule microarray, 635/667 nm fluorescence (AID 1139). The note with it: small-molecule microarray binding, fluorescence 635/667; higher = more signal.
For assay [16], the system named is wheat germ agglutinin (Triticum aestivum), Alexa647-labelled. Briefly: wheat germ agglutinin binders on compound microarrays, profiling panel, artefact control for SMM control-protein annotation, biochemical, small-molecule microarray, 635/667 nm fluorescence (AID 1140).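 Also: score merges 667 nm feature emission with signal to noise over triplicate slides.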 The note with it: WGA-A647 binding, 635 nm fluorescence, higher = more signal.
The target in assay [17] is Luciferin 4-monooxygenase (Photinus pyralis) (UniProt P08659). Briefly: firefly luciferase enzyme inhibitors, primary screen, biochemical, luminescence, purified enzyme, 2006 set (AID 1141).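 Also: cell-free assay with purified firefly luciferase at 100 ng per well in PBS; test concentration not given here.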 The note with it: SteadyGlo luminescence, 30 min, higher = more signal, called active from +8 up or from −8 down.
Sequence of Luciferin 4-monooxygenase (Photinus pyralis) (P08659 whole entry, looked up): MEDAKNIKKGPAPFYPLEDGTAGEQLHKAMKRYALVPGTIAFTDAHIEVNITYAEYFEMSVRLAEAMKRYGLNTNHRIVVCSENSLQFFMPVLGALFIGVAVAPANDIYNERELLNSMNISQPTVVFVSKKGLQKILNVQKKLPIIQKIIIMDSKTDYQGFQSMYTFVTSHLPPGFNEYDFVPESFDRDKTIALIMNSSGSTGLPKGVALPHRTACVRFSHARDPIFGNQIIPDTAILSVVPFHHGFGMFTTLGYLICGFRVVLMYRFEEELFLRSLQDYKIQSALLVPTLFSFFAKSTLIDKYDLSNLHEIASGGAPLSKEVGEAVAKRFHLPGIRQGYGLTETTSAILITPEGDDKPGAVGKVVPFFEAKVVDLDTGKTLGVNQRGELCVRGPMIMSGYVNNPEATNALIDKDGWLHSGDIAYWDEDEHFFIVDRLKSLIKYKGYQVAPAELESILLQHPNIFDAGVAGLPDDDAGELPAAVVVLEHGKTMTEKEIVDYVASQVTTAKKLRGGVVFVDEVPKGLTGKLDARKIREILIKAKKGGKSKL

Sequence of Focal adhesion kinase 1 (Homo sapiens) (Q05397 whole entry, looked up): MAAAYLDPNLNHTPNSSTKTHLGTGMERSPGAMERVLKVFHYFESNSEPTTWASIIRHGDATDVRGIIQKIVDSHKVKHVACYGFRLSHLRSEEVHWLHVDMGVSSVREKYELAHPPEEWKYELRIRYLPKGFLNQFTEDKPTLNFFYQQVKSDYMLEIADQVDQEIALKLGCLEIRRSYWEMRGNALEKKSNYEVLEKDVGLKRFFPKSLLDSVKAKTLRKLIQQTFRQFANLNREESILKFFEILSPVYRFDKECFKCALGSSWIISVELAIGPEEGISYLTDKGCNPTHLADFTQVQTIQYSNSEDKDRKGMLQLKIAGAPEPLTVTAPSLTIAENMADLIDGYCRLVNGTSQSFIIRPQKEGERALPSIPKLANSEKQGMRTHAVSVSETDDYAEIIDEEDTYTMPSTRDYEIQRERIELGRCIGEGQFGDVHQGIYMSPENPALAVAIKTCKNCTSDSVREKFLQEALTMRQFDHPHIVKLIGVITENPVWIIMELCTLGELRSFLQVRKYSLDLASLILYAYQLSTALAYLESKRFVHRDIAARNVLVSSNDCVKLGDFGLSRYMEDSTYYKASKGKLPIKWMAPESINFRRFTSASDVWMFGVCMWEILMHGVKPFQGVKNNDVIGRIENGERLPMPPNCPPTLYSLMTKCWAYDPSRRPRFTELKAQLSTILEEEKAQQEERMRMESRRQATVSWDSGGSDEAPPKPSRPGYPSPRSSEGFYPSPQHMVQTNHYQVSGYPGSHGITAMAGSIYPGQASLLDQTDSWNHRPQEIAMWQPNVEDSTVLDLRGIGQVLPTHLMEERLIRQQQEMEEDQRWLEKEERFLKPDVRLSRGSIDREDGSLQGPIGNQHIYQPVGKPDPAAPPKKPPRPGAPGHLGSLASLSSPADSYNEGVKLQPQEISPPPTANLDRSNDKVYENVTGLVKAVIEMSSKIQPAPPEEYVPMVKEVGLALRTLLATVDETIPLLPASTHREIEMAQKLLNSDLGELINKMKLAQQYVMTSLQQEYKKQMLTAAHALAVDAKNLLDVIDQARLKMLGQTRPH
Sequence of Follistatin (Homo sapiens) (P19883 whole entry, looked up): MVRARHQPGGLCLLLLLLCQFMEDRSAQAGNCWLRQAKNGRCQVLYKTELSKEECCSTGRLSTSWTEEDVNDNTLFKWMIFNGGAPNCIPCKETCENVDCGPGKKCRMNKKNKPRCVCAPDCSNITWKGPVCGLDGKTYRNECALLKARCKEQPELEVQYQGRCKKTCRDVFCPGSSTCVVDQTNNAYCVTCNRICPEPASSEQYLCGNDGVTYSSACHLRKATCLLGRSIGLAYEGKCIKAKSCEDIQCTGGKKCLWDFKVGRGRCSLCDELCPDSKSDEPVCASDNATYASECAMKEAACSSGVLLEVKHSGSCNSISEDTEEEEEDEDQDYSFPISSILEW

Consider `C[C@@H]1C=CCC(=O)OC[C@H](C)C(=O)N2CCC[C@H]2C(=O)OC1`, for which the composite z-score in the assay with Albumin (Bos taurus) is -0.12; in assay [2] it was -0.143; in assay [3] it was -0.0338; in assay [4] it was -0.0527; in assay [5], -0.0199; in assay [6] it was 0.0742. The composite z-score was 1.14 in the assay on Sam68 (KHDRBS1); 1.58 in assay [7]; 0.182 in assay [8]; 2.67 in assay [9]; 0.589 in [10]; -0.344 in assay [11]. The composite z-score in assay [12] was -0.592; in assay [13], 1.31; in assay [14], 1.74; in the assay with Lefty1 it was 1.59; in [16] it was -0.273. In assay [1], the composite Z-score was 0.608 (inactive). Besides, the results for the z-score in [15] and in assay [17] were -0.741 and 1.1 (inactive), respectively.
`CO[C@@H]1COC(=O)CCC[C@@H](C)[C@H](OC)COC(=O)[C@H](Cc2ccccc2)NC(=O)CC=C[C@H]1C`: the composite z-score in the assay with Albumin (Bos taurus) was -0.603; in assay [2], -0.16; in assay [3] it was -0.175; in assay [4] it was -0.571; in assay [5], -1.42; in assay [6], -0.34. Further, the composite z-score in the assay on Sam68 (KHDRBS1) is -1.56; in [7], 1.39; in [8], -1.21; in assay [9] it was 0.393; in [10], -2.53; in assay [11] it was -0.268. The composite z-score in assay [12] is -0.876; in assay [13] it was 1.29; in assay [14], 0.273; with Lefty1, 0.978; in assay [16], -0.271. The composite Z-score in [1] was 0.274 (inactive). Further, the z-score in assay [15] was -0.972; in assay [17] it was -0.418 (inactive).
As to `COc1cccc([C@H]2Oc3ccc(OC)cc3C(=NOC(C)CN3CCCc4nc(C)c(C)cc43)[C@@H]2O)c1` (stereo not given in full), the composite z-score was -0.605 with Albumin (Bos taurus); 0.119 in [2]; -0.0527 in assay [3]; 0.431 in assay [4]; 0.298 in assay [5]; 0.532 in [6]. Also, the composite z-score in the assay on Sam68 (KHDRBS1) is 1.14; in assay [7], 0.414; in assay [8], -1.16; in assay [9], 2.41; in [10], 0.857; in assay [11] it was 0.394. Moreover, the composite z-score was -0.712 in [12]; 0.073 in assay [13]; 0.125 in [14]; 0.809 with Lefty1; -0.299 in assay [16]. For the same compound, in [1], the composite Z-score is 0.904 (inactive). Besides, the z-score in assay [15] was 0.128; in assay [17], 0.149 (inactive).
Turning to `C=CCNC(=O)[C@H]1[C@@H]2C(=O)O[C@@H](c3ccccc3)[C@@H](c3ccccc3)N2[C@@H](c2ccc(O)cc2)[C@]12C(=O)N(C(=O)OCCOC)c1ccc(C#CC3=CCCCC3)cc12`, the composite z-score is 0.633 with Albumin (Bos taurus); 1.27 in assay [2]; 0.396 in assay [3]; 0.296 in [4]; 2.23 in assay [5]; 1.78 in [6]. Besides, the composite z-score with Sam68 (KHDRBS1) came to 1.3; in [7], 0.966; in assay [8], 1.09; in assay [9], 0.692; in [10], 1.22; in assay [11], 0.723. Further, the composite z-score in assay [12] is 0.892; in assay [13], 0.379; in assay [14], 0.248; in the assay with Lefty1 it was 0.484; in assay [16], 0.583. For the same compound, in [1], the composite Z-score was 0.62 (inactive). The z-score is -0.76 in assay [15] and -0.54 (inactive) in assay [17].
Take `CO[C@H]1COC(=O)[C@H](C)COC(=O)CC=C[C@@H](C)[C@H](OC)COC(=O)CC=C[C@@H]1C`: the composite z-score in the assay with Albumin (Bos taurus) was -0.991; in [2], -0.132; in [3], -0.164; in [4], -0.405; in assay [5], -0.602; in [6] it was -0.142. Besides, the composite z-score with Sam68 (KHDRBS1) was -0.0288; in assay [7], 1.4; in assay [8], 0.184; in [9], 0.0475; in assay [10] it was -0.774; in assay [11], -0.117. The composite z-score in assay [12] is -0.217; in assay [13], 1.16; in [14], 1.41; in the assay on Lefty1 it was 1.15; in assay [16], -0.531. Besides, in [1], the composite Z-score was -0.222 (inactive). Further, the z-score was 1.11 in assay [15] and -1.59 (inactive) in assay [17].
For the compound `C[C@@H]1C=CCC(=O)OC[C@H](C)C(=O)OC[C@H]2O[C@H]1C=C[C@H]2O`, the composite z-score was 0.411 in the assay with Albumin (Bos taurus); 0.2 in assay [2]; -0.0795 in assay [3]; 0.116 in assay [4]; 0.544 in assay [5]; 0.0137 in [6]. Also, the composite z-score with Sam68 (KHDRBS1) was 0.0768; in [7] it was 0.458; in assay [8] it was 0.227; in [9] it was -0.31; in assay [10] it was -0.307; in assay [11], -0.174. Further, the composite z-score turned out to be 0.303 in assay [12]; 0.208 in [13]; 0.577 in assay [14]; 0.781 in the assay on Lefty1; 0.59 in assay [16]. Besides, the composite Z-score in assay [1] is -0.18 (inactive). Also, the z-score in assay [15] is 0.328; in assay [17], -1.1 (inactive).
